Hits are enriched below; roughly 1.1% of the tested compounds scored in any of these assays.
HTR5A inv ag: counter-screen for OPRM1-OPRD1 inverse agonists: human HTR5A inverse agonism. HTR5A cell line, luminescence. inhibition, % at 9.3 µM. actives 0.083% (n = 340,000). AID 504634; in the data active means inhibition mostly above about 23%, no sharp cut-off; inactive means mostly below about 18%
Target sequence (P47898 whole entry, looked up): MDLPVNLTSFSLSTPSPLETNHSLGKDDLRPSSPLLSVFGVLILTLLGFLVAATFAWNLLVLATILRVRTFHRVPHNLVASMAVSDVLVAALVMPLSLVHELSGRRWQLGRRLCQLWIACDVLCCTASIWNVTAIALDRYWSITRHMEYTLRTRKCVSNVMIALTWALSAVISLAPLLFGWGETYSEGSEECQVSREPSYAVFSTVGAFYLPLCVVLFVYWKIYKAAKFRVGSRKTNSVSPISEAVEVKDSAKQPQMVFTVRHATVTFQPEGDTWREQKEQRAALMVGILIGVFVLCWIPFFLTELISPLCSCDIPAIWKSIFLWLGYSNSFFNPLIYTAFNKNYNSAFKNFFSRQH
MOR-DOR ag: OPRM1-OPRD1 heterodimerization agonism; cells, luminescence; activation, % at 9.3 µM; actives 0.3% (n = 340,000); in the data active means activation above about 18%
HTR5A ag ctr: counter-screen for OPRM1-OPRD1 agonists: human HTR5A agonism; HTR5A agonist assay, luminescence, cell-based; P47898; AID 504692; activation, % at 9.3 µM; actives 0.61% (n = 340,000); in the data active means activation mostly above about 9.5%, no sharp cut-off; inactive means mostly below about 7.6%
MOR-DOR inv ag: inverse agonists of human mu-delta opioid receptor heterodimerization. actives 0.21% (n = 340,000). inhibition, % at 9.3 µM. cell-based MOR-DOR heterodimer luminescence, inverse agonism. P35372+P41143; in the data active means inhibition above about 22%, passing the limit was not always enough
Large screens that a line does not name were inactive.

CC1CCN(C(=O)CSc2nc(=O)n3ccccc3n2)CC1	none
O=C(N/N=C/c1sc(=O)n(Cc2ccc(Br)cc2)c1Cl)c1ccco1	MOR-DOR ag 26.9, HTR5A ag ctr 26.4
CC(=O)c1cccc(NC(=O)C2CCN(C(=O)c3ccc([N+](=O)[O-])cc3)CC2)c1	none
COc1cc(C2N(C)C(=O)c3ccccc3N2C)ccc1O (stereo unspecified)	HTR5A ag ctr 9.5
COC(=O)c1[nH]c2ccc(C)cc2c1NC(=O)Nc1ccc(OC)cc1	none
Cc1ncc([N+](=O)[O-])n1CC(=O)N/N=C/c1ccccc1F	none
COc1nc(OC)nc(N2CCC(NC(=O)C(Cc3ccc(C(C)C)cc3)NC(C)=O)CC2)n1 (stereo unspecified)	HTR5A ag ctr 11
CS(=O)(=O)c1ccc(C(=O)OCc2nnc(-c3ccc(Cl)cc3)o2)cc1[N+](=O)[O-]	HTR5A ag ctr 10
CC(=O)Nc1cc(OC(C)=O)c2nonc2c1OC(C)=O	MOR-DOR ag 23
Cc1cccc(NC(=O)CN2CCOCC2)c1C	HTR5A ag ctr 9.8
C/C(=C\c1ccccc1)CN1CCN(c2cccc(Cl)c2)CC1	none
C#CC(CC)(CC)NC(=O)NC1CCCCC1	none
Cc1ccccc1C(=O)c1ccc2c(c1)n(C)c(=O)n2C	HTR5A ag ctr 12
COc1cc(/C=C2\SC(=S)N(C(C(=O)O)c3ccccc3)C2=O)ccc1O (stereo unspecified)	none
O=C(Nc1cc(Sc2ccccn2)cc([N+](=O)[O-])c1)c1ccc(Cl)cc1	MOR-DOR ag 29, HTR5A ag ctr 19
O=[N+]([O-])c1c(Nc2ccccc2O)cc(Cl)c2nonc12	MOR-DOR inv ag 29
COC(=O)c1cccc(C23CC4(C2)[C@H](CN(Cc2ccc(-c5ccccc5)cc2)[C@@H]4c2ccccc2)C3c2ccc(Cl)nc2)c1 (stereo partly specified)	none
Cc1cccc(OCCCC(=O)Nc2nc3ccccc3[nH]2)c1	HTR5A ag ctr 10
COc1ccccc1CN=C1NC(=O)C(CC(=O)Nc2ccc(C(C)=O)cc2)S1 (stereo unspecified)	HTR5A ag ctr 13
CC(=O)NCCc1nc2cc(NC(=O)c3cccc([N+](=O)[O-])c3)ccc2n1C	none
CCOC(=O)N/N=C/c1cn(Cc2ccc(Cl)cc2)c2ccccc12	none
O=C(CCl)N(c1ccccc1)c1c[nH]c2ccccc12	MOR-DOR ag 39, HTR5A ag ctr 40
Fc1cccc(CNc2ncnc3cc(Cl)ccc23)c1F	none
COc1ccc(NC(=O)CC2C(=O)N(c3ccc(F)cc3)C(=S)N2NC(=O)c2ccc(Cl)cc2)cc1 (stereo unspecified)	HTR5A ag ctr 12
COc1ccc(C(C(=O)NC2CCCCC2)N(C(=O)CCl)c2ccc(OC)cc2)cc1 (stereo unspecified)	MOR-DOR ag 65.1, HTR5A ag ctr 49.6
Cc1cc(-c2ccccc2)nc(N/N=C/c2ccc(O)cc2)n1	none
CCN1CCN(Cc2nc3ccc([N+](=O)[O-])cc3c(=O)n2-c2ccc(OC)cc2OC)CC1	none
COc1ccc(C(C(=O)NC2CCCCC2)N(C(=O)CCl)c2cccc(Cl)c2)cc1 (stereo unspecified)	MOR-DOR ag 94.0, HTR5A ag ctr 86.4
CCn1nc(NC(=O)c2cccnc2)c2cc3cccc(C)c3nc21	HTR5A ag ctr 18
Cc1ccccc1-n1ccnc1SCC(=O)Nc1cccc(S(=O)(=O)NC2=NCCC2)c1	none
CC(C)Oc1ccc(CNC(=O)Cn2ccc3cc(S(=O)(=O)N4CCCC4)ccc32)cc1	HTR5A ag ctr 8.3
O=C(OCC(=O)N1CCC(Cc2ccccc2)CC1)c1ccc(CO)cc1	none
COc1ccc(OCC(=O)Nc2cccc(OC)c2)cc1	none
COC(=O)[C@]1(Cc2ccccc2)N[C@H](CN(C)C(=O)Nc2ccc(C(F)(F)F)cc2)[C@@H]2C(=O)N(C)C(=O)[C@@H]21	none
CC(C)CN1CCN(Cc2nc(C(C)C)cs2)CC1CCO (stereo unspecified)	HTR5A ag ctr 11
CC(Oc1ccc(Cl)cc1)C(=O)N/N=C/c1ccsc1 (stereo unspecified)	none
Cc1cccc(NC(=O)C(=O)NCCc2c[nH]c3ccccc23)c1C	HTR5A ag ctr 14.3
CC1=NN(c2ccccc2)C(=O)/C1=C/C=C/C=C/N(C)C	HTR5A inv ag 22, MOR-DOR inv ag 33
O=S(=O)(Nc1ccc(-c2ccc3nncn3n2)cc1)c1ccc(Cl)s1	HTR5A ag ctr 10.1
Cc1cccc(N2CCN(S(=O)(=O)c3ccc4c(c3)NC(=O)CS4)CC2)c1C	HTR5A ag ctr 12
CCCCN(C(=O)c1ccc(-n2nc(C)cc2C)cc1)c1c(N)n(CCC)c(=O)[nH]c1=O	none
CCC(=O)N1CCc2cc(S(=O)(=O)N3CCCCCC3)ccc21	HTR5A ag ctr 12.7

Screening results from PubChem BioAssay.
